In test [1] the target is Cellular tumor antigen p53 (Homo sapiens) (UniProt P04637). The test can be described thus: Primary qHTS for small molecule compounds that upregulate eGFP-tagged delta133p53alpha (in N-terminal) cells. (AID 2060322).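 Also: cells pre-induced with doxycycline then dosed without doxycycline; series mostly up to about 56 µM; 0% = DMSO vehicle and 100% = reference activator; nearly all actives have a fitted effect of over 75% in size.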 Conditions: NCI-H358 eGFP-delta133p53alpha fluorescence, 24 h; activation: active compounds read high. The method, boiled down: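 NCI-H358 cells pre-induced 24 h with 10 ng/ml doxycycline for eGFP-delta133p53alpha, plated dox-free and exposed 24 h at 37C to titrated compounds. Fixed, Hoechst-stained; gated GFP peak intensity by laser scanning cytometry, normalized to DMSO (0%) and 57.5 uM 5-azacytidine (100%).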
Cellular tumor antigen p53 (Homo sapiens), sequence (P04637 whole entry, looked up): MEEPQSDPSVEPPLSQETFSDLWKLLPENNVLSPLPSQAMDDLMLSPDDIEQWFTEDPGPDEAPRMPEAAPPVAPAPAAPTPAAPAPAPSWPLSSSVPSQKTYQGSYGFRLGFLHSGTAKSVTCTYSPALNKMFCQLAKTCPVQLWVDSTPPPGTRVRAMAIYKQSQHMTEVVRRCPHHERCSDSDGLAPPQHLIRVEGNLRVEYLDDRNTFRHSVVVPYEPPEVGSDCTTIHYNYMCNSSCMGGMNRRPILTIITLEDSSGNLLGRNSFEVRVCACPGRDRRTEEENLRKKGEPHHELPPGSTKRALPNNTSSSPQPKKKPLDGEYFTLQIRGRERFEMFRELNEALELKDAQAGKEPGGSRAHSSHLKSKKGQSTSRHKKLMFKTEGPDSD

Test [2] has as its target Aldehyde dehydrogenase, mitochondrial (Homo sapiens) (UniProt P05091). As to the kind of experiment: qHTS for Inhibitors of the Aldehyde Dehydrogenase Family (ALDH2) Primary screen (AID 2061308). Also: nearly all actives have a fitted effect of over 55% in size. Also: potency is read from the fitted curve at half-maximal effect.
In test [3] the target is Retinaldehyde dehydrogenase 3 (Homo sapiens) (UniProt P47895). As to the kind of experiment: qHTS for Inhibitors of the Aldehyde Dehydrogenase Family (ALDH1A3) Confirmatory screens (AID 2061311). Also: nearly all actives have a fitted effect of over 60% in size. Also: potency is read from the fitted curve at half-maximal effect.
The target in test [4] is Retinal dehydrogenase 2 (Homo sapiens) (UniProt O94788). As to the kind of experiment: qHTS for Inhibitors of the Aldehyde Dehydrogenase Family (ALDH1A2) Confirmation screens (AID 2061314). Also: potency is read from the fitted curve at half-maximal effect; nearly all actives have a fitted effect of over 65% in size.
Test [5] addresses Retinaldehyde dehydrogenase 3 (Homo sapiens) (UniProt P47895). The test can be described thus: qHTS for Inhibitors of the Aldehyde Dehydrogenase Family (ALDH1A3) Primary screen (AID 2061315). Also: potency is read from the fitted curve at half-maximal effect.
Test [6] concerns the target Aldehyde dehydrogenase 1A1 (Homo sapiens) (UniProt P00352). The test can be described thus: qHTS for Inhibitors of the Aldehyde Dehydrogenase Family (ALDH1A1) Confirmatory screens (AID 2061316). Also: nearly all actives have a fitted effect of over 65% in size. Also: potency is read from the fitted curve at half-maximal effect.
The target in test [7] is Retinaldehyde dehydrogenase 3 (Homo sapiens) (UniProt P47895). As to the kind of experiment: qHTS for Inhibitors of the Aldehyde Dehydrogenase Family (ALDH1A3) Validation screen (AID 2061312). Also: % is scaled to controls: 0 for no effect and ±100 for the full control effect; nearly all actives have a fitted effect of over 45% in size.

SMILES strings stand for the structures. Inconclusive results are not listed. Values without a mark were called inactive. Activity calls are given as the source filed them. Calls follow the shape of the dose curve; as a rule, active = well fitted curve in the direction sought with a large enough effect; inconclusive = small, poorly fitted or top-dose-only effect, or another doubt; inactive = no such curve, though single readings can be large; an effect the other way counts as inactive or inconclusive.

Take `CCCC/C=C\CCCCCc1cc(=O)c2ccccc2n1C`: the activation in test [1] was -0.893%. The Potency in test [2] was 8.91 µM (active); in test [4] it was 6.97 µM (active). Also, the Potency entry in test [3] and in test [5] was “inactive” in each case.

Regarding `COc1c2cc(c(O[C@@H]3O[C@H](CO)[C@@H](O)[C@H](O)[C@H]3O)c1OC)CCCCC(O)CCc1ccc(O)c-2c1` (some centres undefined), the activation in test [1] was 8.93%. Besides, in test [2], the Potency entry is “inactive”.

As for `CC(C)c1cc2c(c(O)c1O)[C@@]13CCCC(C)(C)C1[C@@H](O)[C@@H]2OC3=O` (some centres undefined), the activation in test [1] was -5.34%. Further, the Potency result in test [2] was “inactive”. Moreover, the Potency is 13.9 µM (active) in test [3] and 4.47 µM (active) in test [5].

As for `OCCc1ccc(O[C@@H]2O[C@H](CO)[C@@H](O)[C@H](O)[C@H]2O)c(O)c1`, the activation in test [1] is 8.93%. Also, the Potency entry in test [2] was “inactive”.

In the case of `CC(=O)c1c(O)cc2cccc3c2c1CC(C)(O)O3` (centres undefined), the activation in test [1] is 6.11%. In addition, the Potency entry in test [2] and in test [5] was “inactive” in each case. Further, the Potency in test [3] was 12.7 µM (active).

Regarding `CC1(C)CCC[C@@]2(C)[C@H]1[C@H](O)C=C1COC(=O)[C@@]12O`, the activation in test [1] is -4.58%. Also, the Potency entry in test [2] was “inactive”.

Consider `COc1cc(O[C@@H]2O[C@H](CO[C@H]3OC[C@](O)(CO)[C@H]3O)[C@@H](O)[C@H](O)[C@H]2O)cc(OC)c1O`, for which the activation in test [1] is -16.8%. For the same compound, the Potency result in test [2] and in test [6] was “inactive” each time. The results for the Potency in test [3] and in test [5] were 4.91 µM (active) and 2.82 µM (active), respectively.

Regarding `COc1ncc(Nc2ncc([C@@H](C)N3CCN(S(C)(=O)=O)CC3)cc2-c2nc(C)nc(N)n2)cc1F`, the activation in test [1] was 21%. Besides, the Potency result in test [2], in test [7] and in test [5] was “inactive” in each case. In test [3], the Potency is 10 µM (active).

For `CC[C@H](NC(=O)c1c(O)c(-c2ccccc2)nc2ccccc12)c1ccccc1`, the activation in test [1] is 2.86%. In test [2], the Potency result was “inactive”. Also, the Potency in test [3] is 3.57 µM (active); in test [4], 1.27 µM (active); in test [6] it was 3.18 µM (active).
